Test results published in PubChem BioAssay (NCATS).
Records with an inconclusive call do not appear. The source made the active and inactive calls. The call rests on the fitted dose curve; in most records, active means well fitted curve in the direction sought with a large enough effect; inconclusive means small, poorly fitted or top-dose-only effect, or another doubt; inactive means no such curve, though single readings can be large; an effect the other way counts as inactive or inconclusive.

Tests used:
[1] = qHTS of pediatric cancer cell lines to identify multiple opportunities for drug repurposing: Primary screen for SK-N-SH cells (AID 1347098); further: nearly all actives have a fitted effect of over 65% in size
Procedure, shortened: (§1)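 Cells (500-1,000/well) rested 5 h, then received compounds for 48 h; metabolically active cells were measured by CellTiter-Glo luminescence. Final concentrations spanned up to 46 µM (MIPE, 11-point) or 0.59 nM-46 µM (NPC, 8-point) in primary screens, 11-point in follow-ups.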

[2] = qHTS of pediatric cancer cell lines to identify multiple opportunities for drug repurposing: Primary screen for NB1643 cells (AID 1347099); further: nearly all actives have a fitted effect of over 50% in size
Procedure, shortened: (§2)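 Cells seeded at 500-1,000 cells/well in growth media, rested 5 hours at 37 degrees C, 5% CO2, then dosed; MIPE compounds at 11-point (from 0.78 nM) and NPC at 8-point (from 0.59 nM) final concentrations. Viability by CellTiter-Glo luminescence after 48 hours.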

[3] = qHTS of pediatric cancer cell lines to identify multiple opportunities for drug repurposing: Primary screen for LAN-5 cells (AID 1347100)
Procedure, shortened: (§3)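 Cells (500-1,000/well) in growth media were settled 5 h at 37 degrees C, then given compounds for 48 h. Viability was read as CellTiter-Glo luminescence. Primary runs used MIPE at 11 points (0.78 nM-46 µM) and NPC at 8 points (0.59 nM-46 µM); follow-ups used 11 points.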

[4] = qHTS of pediatric cancer cell lines to identify multiple opportunities for drug repurposing: Primary screen for BT-12 cells (AID 1347101); further: nearly all actives have a fitted effect of over 25% in size
Procedure, shortened: as §1

[5] = qHTS of pediatric cancer cell lines to identify multiple opportunities for drug repurposing: Primary screen for Rh18 cells (AID 1347102); further: nearly all actives have a fitted effect of over 65% in size
Procedure, shortened: as §3

[6] = qHTS of pediatric cancer cell lines to identify multiple opportunities for drug repurposing: Primary screen for MG 63 (6-TG R) cells (AID 1347105); further: nearly all actives have a fitted effect of over 50% in size
Procedure, shortened: as §2

[7] = qHTS of pediatric cancer cell lines to identify multiple opportunities for drug repurposing: Primary screen for control Hh wild type fibroblast cells (AID 1347106); further: nearly all actives have a fitted effect of over 55% in size
Procedure, shortened: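 Viability after 48 h compound treatment at 37C, 500-1,000 cells/well, read as ATP luminescence with CellTiter-Glo. Primary screens used 11-point (MIPE, 0.78 nM-46 µM) or 8-point (NPC, 0.59 nM-46 µM) final concentrations; follow-up screens used 11-point dilutions.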

[8] = qHTS of pediatric cancer cell lines to identify multiple opportunities for drug repurposing: Primary screen for Rh30 cells (AID 1347107); further: nearly all actives have a fitted effect of over 75% in size
Procedure, shortened: as §3

[9] = qHTS of pediatric cancer cell lines to identify multiple opportunities for drug repurposing: Primary screen for Rh41 cells (AID 1347108); further: nearly all actives have a fitted effect of over 70% in size
Procedure, shortened: as §2

[10] = qHTS of pediatric cancer cell lines to identify multiple opportunities for drug repurposing: Confirmatory screen for A673 cells (AID 1347110);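 further: cells exposed to compound for 48 h before the viability read; nearly all actives have a fitted effect of over 65% in size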
Procedure, shortened: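 A673 cells seeded at 500-1,000 cells/well, rested 5 h, then dosed; primary MIPE 11-point (0.78 nM to 46 µM), NPC (0.59 nM to 46 µM); confirmatory 11-point. CellTiter-Glo luminescence after 48 h.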

[11] = qHTS of pediatric cancer cell lines to identify multiple opportunities for drug repurposing: Confirmatory screen for SK-N-MC cells (AID 1347111);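 further: cells exposed to compound for 48 h before the readout; nearly all actives have a fitted effect of over 70% in size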
Procedure, shortened: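 Metabolically active cells were quantified by ATP-dependent luminescence (CellTiter-Glo, 15 min at room temperature) following 48 h treatment. Cells had been plated at 500-1,000 per well and settled for 5 h beforehand.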

[12] = qHTS of pediatric cancer cell lines to identify multiple opportunities for drug repurposing: Confirmatory screen for BT-12 cells (AID 1347112); further: nearly all actives have a fitted effect of over 55% in size
Procedure, shortened: as §3

[13] = qHTS of pediatric cancer cell lines to identify multiple opportunities for drug repurposing: Confirmatory screen for SJ-GBM2 cells (AID 1347116); further: nearly all actives have a fitted effect of over 60% in size
Procedure, shortened: (§4)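 Viability measured as metabolically active cells via CellTiter-Glo luminescence following 48 hours of compound exposure, 11-point dilutions in confirmatory testing. 500-1,000 cells/well plated 5 hours before dosing; controls were DMSO and 2.3 µM bortezomib.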

[14] = qHTS of pediatric cancer cell lines to identify multiple opportunities for drug repurposing: Confirmatory screen for BT-37 cells (AID 1347117); further: nearly all actives have a fitted effect of over 55% in size
Procedure, shortened: as §3

[15] = qHTS of pediatric cancer cell lines to identify multiple opportunities for drug repurposing: Primary screen for OHS-50 cells (AID 1347103); further: nearly all actives have a fitted effect of over 40% in size
Procedure, shortened: as §1

[16] = qHTS of pediatric cancer cell lines to identify multiple opportunities for drug repurposing: Primary screen for RD cells (AID 1347104); further: nearly all actives have a fitted effect of over 55% in size
Procedure, shortened: as §2

[17] = qHTS of pediatric cancer cell lines to identify multiple opportunities for drug repurposing: Confirmatory screen for NB1643 cells (AID 1347109); further: nearly all actives have a fitted effect of over 45% in size
Procedure, shortened: as §3

[18] = qHTS of pediatric cancer cell lines to identify multiple opportunities for drug repurposing: Confirmatory screen for LAN-5 cells (AID 1347113); further: nearly all actives have a fitted effect of over 65% in size
Procedure, shortened: as §3

[19] = qHTS of pediatric cancer cell lines to identify multiple opportunities for drug repurposing: Confirmatory screen for DAOY cells (AID 1347114); further: nearly all actives have a fitted effect of over 65% in size
Procedure, shortened: as §4

[20] = qHTS of pediatric cancer cell lines to identify multiple opportunities for drug repurposing: Confirmatory screen for NB-EBc1 cells (AID 1347115);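 further: cells exposed to compound for 48 h before the viability read; nearly all actives have a fitted effect of over 45% in size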
Procedure, shortened: as §3

Measured: Potency
Potency means the concentration at half of the fitted maximal effect.

NC(=O)c1cccc2cn(-c3ccc([C@@H]4CCCNC4)cc3)nc12
inactive: [1] | [4] | [5] | [6] | [7] | [8] | [9] | [12] | [13]
active: [2] 20.9 µM | [3] 11.8 µM | [10] 5.22 µM | [11] 2.08 µM | [14] 5.22 µM

CC[C@@H]1C(=O)N(C)c2cnc(Nc3ccc(C(=O)NC4CCC(N5CCN(CC6CC6)CC5)CC4)cc3OC)nc2N1C(C)C (some centres not stated)
inactive: [17] | [12] | [18] | [19] | [20] | [13] | [14]
active: [1] 0.607 µM | [2] 0.469 µM | [3] 0.0526 µM | [4] 6.11 µM | [15] 0.122 µM | [16] 0.187 µM | [8] 16.6 µM | [9] 2.35 µM

COc1cccc2c(NCc3ccccc3)nc(-n3c(N)nc4ccccc43)nc12
active: [1] 10.8 µM | [2] 9.35 µM | [3] 9.35 µM | [4] 10.9 µM | [5] 9.35 µM | [15] 9.68 µM | [6] 9.35 µM | [8] 14.8 µM | [9] 18.7 µM | [17] 7.37 µM | [10] 7.37 µM | [11] 7.37 µM | [12] 13.1 µM | [18] 9.27 µM | [19] 2.33 µM | [20] 8.27 µM | [14] 7.37 µM

CNC(=O)c1ccc(N2C(=S)N(c3cnc(C#N)c(C(F)(F)F)c3)C(=O)C23CCC3)cc1F
active: [1] 1.21 µM | [2] 3.32 µM | [3] 8.33 µM | [4] 19.3 µM | [5] 14.8 µM | [16] 5.9 µM | [6] 2.35 µM | [7] 3.72 µM | [8] 1.66 µM | [9] 1.48 µM
inactive: [17] | [10] | [11] | [12] | [18] | [19] | [20] | [13] | [14]

Cc1cn2c(-c3cn[nH]c3)cnc2c(Nc2ccc(C(=O)N3CCNCC3)cc2F)n1
active: [1] 24.1 µM | [2] 18.7 µM | [3] 16.6 µM | [5] 16.6 µM | [15] 13.7 µM | [9] 18.7 µM | [17] 9.27 µM | [10] 8.27 µM | [11] 26.1 µM | [18] 13.1 µM | [14] 10.4 µM
inactive: [20]

COc1ccc(-n2nc(C(N)=O)c3c2C(=O)N(c2ccc(N4CCCCC4=O)cc2)CC3)cc1
inactive: [1] | [2] | [3] | [5] | [15] | [16] | [6] | [8] | [9] | [17] | [10] | [12] | [20] | [14]
active: [13] 2.33 µM

CNC(=O)c1ccccc1Nc1nc(Nc2ccc(N3CCOCC3)cc2OC)ncc1Cl
active: [1] 6.07 µM | [2] 0.332 µM | [3] 0.264 µM | [5] 5.9 µM | [15] 0.306 µM | [6] 0.935 µM | [8] 1.32 µM | [9] 0.935 µM | [17] 0.369 µM | [10] 1.04 µM | [11] 0.737 µM | [18] 0.414 µM | [20] 8.27 µM | [13] 9.27 µM | [14] 13.1 µM

CC(C)(O)c1cc2nc(-c3cnc(N)nc3)nc(N3CCOCC3)c2s1
active: [1] 8.57 µM | [2] 0.187 µM | [3] 0.372 µM | [5] 0.372 µM | [16] 0.209 µM | [6] 0.0469 µM | [8] 5.26 µM | [9] 0.372 µM | [17] 1.47 µM | [10] 1.85 µM | [11] 1.17 µM | [18] 0.737 µM | [14] 1.65 µM

Cc1cc(Nc2nc(N[C@@H](C)c3ccc(F)cc3)c(C#N)cc2F)n[nH]1
active: [1] 3.41 µM | [2] 0.935 µM | [3] 0.418 µM | [5] 5.9 µM | [9] 5.9 µM

Cc1nc2cnc3ccc(C#Cc4cccnc4)cc3c2n1-c1ccc(C(C)(C)C#N)cc1
active: [1] 0.0681 µM | [2] 3.32 µM | [3] 5.9 µM | [5] 1.18 µM | [15] 0.0968 µM | [16] 0.0833 µM | [6] 0.0743 µM | [8] 0.469 µM | [9] 0.0833 µM | [17] 12 µM | [10] 2.69 µM | [11] 1.7 µM | [18] 3.02 µM | [13] 6.76 µM | [14] 1.51 µM

CC(=O)Nc1nc(C)c(-c2ccc(Cl)c(S(=O)(=O)NCCO)c2)s1
active: [1] 2.41 µM | [2] 3.32 µM | [3] 5.9 µM | [5] 7.43 µM | [15] 0.544 µM | [16] 4.18 µM | [6] 1.48 µM | [9] 6.62 µM | [17] 16.5 µM | [11] 8.27 µM | [18] 6.57 µM | [14] 18.5 µM
